40 molecules from PubChem BioAssay (Tox21) can be followed below.

Molecules are shown by their SMILES. Inconclusive results are not listed. Entries that show only a call come without a potency. Activity calls are given as the source filed them. The call rests on the fitted dose curve; in most records, active means well fitted activation curve with a large enough effect in the repeat runs; inconclusive means weak or mixed curves; inactive means flat fitted curve, though single readings scatter.
Potency means the concentration at half of the fitted maximal effect.

This assay in a line: A CellTox Green Cytotoxicity Assay to monitor cytotoxicity in HepG2 cells - 24 hour (AID 1224878). Further: nearly all actives have a fitted effect of over 45% in size. Particulars: CellTox Green fluorescence; series mostly up to 76.8 µM. The text has this:
National Center for Advancing Translational Sciences [NCATS]
NIH Chemical Genomics Center [NCGC]
U.S. Environmental Protection Agency [EPA]
National Institutes of Environmental Health Sciences [NIEHS]
National Toxicology Program [NTP]
Cell-based models are critical for drug discovery. Determining the natural cytotoxic effects resulting from test compounds is an essential research activity. A CellTox Green Cytotoxicity Assay to monitor cytotoxicity in real time of continues cell culture during 40 hours of the compound treatment was used to screen Tox21 10K library compounds in HepG2 cells. CellTox Green Cytotoxicity Assay is a nonlytic, homogeneous, biofluorescent method to measure cytotoxicity in cell culture after experimental manipulation. The assay system uses a proprietary asymmetric cyanine dye that is excluded from viable cells but preferentially stains the dead cell's DNA. […] Viable cells produce no appreciable increases in fluorescence. Therefore, the fluorescence signal produced by the binding interaction with dead cell DNA is proportional to cytotoxicity.
The mixture of HepG2 cell suspension and reagents were dispensed at 600cells/6 ul/well in 1536-well tissue culture treated black solid bottom plates using a Multidrop dispenser. After the assay plates were incubated at a 37 C/5% CO2 incubator for 5 hours, 23 nL of compounds dissolved in DMSO, positive and negative controls was transferred to the assay plate by a pintool work station. The plates were incubated at 37 C for 40 hours. The fluorescence intensity were measured at 0h, 8h, 16h, 24h, 32h and 40h time points using ViewLux plate reader during compound treatment.
As to `Nc1nc(-c2ccc([N+](=O)[O-])cc2)cs1`, the Potency result is “inactive”.
As to `NC(=O)c1ccccc1[N+](=O)[O-]`, the Potency result was “inactive”.
As to `C[C@H](CS)C(=O)N1CCC[C@H]1C(=O)O`, the Potency entry is “inactive”.
Consider `CCCCCCCCCCCCCCCCCC(=O)OCC(CC)CCCC` (stereo not given), for which the Potency entry was “inactive”.
For the molecule `Cc1ccc(N(CC2=NCCN2)c2cccc(O)c2)cc1`, the Potency result is “inactive”.
The value for `CC12CC3CC(C)(C1)CC(N)(C3)C2` was “inactive”.
Take `N[C@@H](Cc1cc(I)c(O)c(I)c1)C(=O)O`: the Potency result is “inactive”.
In the case of `Cc1ccc2c(c1)CCCN2`, the Potency result was “inactive”.
In the case of `CC(=O)NNC(C)=O`, the Potency result is “inactive”.
The value for `COC(OC)OC` was “inactive”.
The value for `CN(C)CC/C=C1\c2ccccc2Sc2ccc(Cl)cc21` was 21.3 µM (active); that for `CCOC(=O)Oc1ccc(CCNC(=O)[C@H](CCSC)NC(C)=O)cc1OC(=O)OCC` was “inactive”; that for `NC(=O)CCCCC(N)=O` was “inactive”.
In the case of `Nc1ccc(N=Nc2ccc(N)cc2)cc1`, the Potency entry was “inactive”.
The value for `Cc1cccc2sc(N)nc12` was “inactive”; that for `Cc1cn([C@H]2C[C@H](F)[C@@H](CO)O2)c(=O)[nH]c1=O` was “inactive”; that for `O=C(O)c1cccc(C[C@@H]2COc3ccc(OCc4nc5cc(F)ccc5s4)cc3[C@@H]2O)c1` was “inactive”.
In the case of `CC1=C2[C@@H]([C@H](C)CC[C@H]2/C=C(\C)C(=O)O)[C@H](O)C1`, the Potency result is “inactive”.
The value for `COC(=O)CC(C(C)=O)C(=O)OC` (stereo not given) was “inactive”; that for `CCCCCCCCCCCC(=O)OCC(O)CO` (stereo not given) was “inactive”.
In the case of `CCN(CC)c1ccc(C(=C2C=CC(=[N+](CC)CC)C=C2)c2ccc(S(=O)(=O)O)cc2S(=O)(=O)[O-])cc1`, the Potency entry is “inactive”.
Next, `CC1CCCO1` (stereo not given): “inactive”; `C1CCCCC1`: “inactive”.
The value for `O=C(O)/C=C/c1ccc(O)c(O)c1` was “inactive”; that for `CC(C)C(O)C(C)(C)CO` (stereo not given) was “inactive”; that for `CC(=O)OCC(C)C` was “inactive”.
With `O=C(O)CCC(=O)c1ccc(-c2ccccc2)cc1`, the Potency entry is “inactive”.
With `O=NN(CCCl)C(=O)NCCCl`, the Potency was 4.77 µM (active).
The value for `Cc1cc(CCC(=O)OCCOCCOCCOC(=O)CCc2cc(C)c(O)c(C(C)(C)C)c2)cc(C(C)(C)C)c1O` was “inactive”; that for `O=c1[nH][nH]c(=O)c2cc([N+](=O)[O-])ccc12` was “inactive”.
The value for `CN1CCCN(C(c2ccccc2)c2ccc(Cl)cc2)CC1` (stereo not given) was 23.9 µM (active); that for `COc1cc(NCc2ccc3nc(N)nc(N)c3c2C)cc(OC)c1OC` was “inactive”.
On to `CC[C@@H](CO)NCCN[C@@H](CC)CO`, for which the Potency entry is “inactive”.
The value for `COC(C)(C)OC` was “inactive”; that for `CNC1CCCN(c2c(F)cc3c(=O)c(C(=O)O)cn(C4CC4)c3c2OC)C1` (stereo not given) was “inactive”; that for `Nc1ccc(S(=O)(=O)NCc2ccccc2)cc1` was “inactive”.
Next, `O=S(=O)(Cl)c1c(Cl)cccc1Cl`: “inactive”; `CCN(CC)CCOc1ccccc1C(=O)CCc1ccccc1`: “inactive”; `C=CC(=O)O`: “inactive”.
Regarding `O=[N+]([O-])C1(Br)COCOC1`, the Potency was 54.9 µM (active).
